In the supplement of paper PMC7380943:
Structures can show the parent of a compound that is named as a salt.

Key:
[1] = test system: CLZ3 (HCA2 human fibroblast dual HR-NHEJ reporter); assay: NHEJ repair efficiency (GFP+ cells) relative to control (log10 fold); higher = more non-homologous end joining; conditions: 5 µM; doxycycline 0.5 ug/mL
[2] = test system: CLZ3 (HCA2 human fibroblast dual HR-NHEJ reporter); assay: HR repair efficiency (tdTomato+ cells) relative to control (log10 fold); higher = more homologous recombination; conditions: 5 µM; doxycycline 0.5 ug/mL
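Wherever HR repair efficiency (tdTomato+ cells) relative to control is given: compound given one day before doxycycline, which switches on I-SceI endonuclease expression to create double-strand breaks within the integrated reporter.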
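Wherever NHEJ repair efficiency (GFP+ cells) relative to control is given: compound given one day ahead of doxycycline, which switches on I-SceI endonuclease to cut the chromosomally integrated reporter and create DSBs.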

SMILES	NHEJ repair efficiency (log10) [1]	HR repair efficiency (log10) [2]
CC12CCC(CC1=O)C2(C)C (stereo unspecified) [Camphor]	-0.0599	-0.0168
CCCCCC=CC(=O)CCc1ccc(O)c(OC)c1 [6-Shogaol]	-0.0185	-0.0794
O=C(O)CC(O)C(=O)O (stereo unspecified) [Malic Acid]	-0.069	-0.141
O=C(O)[C@H]1O[C@@H](Oc2cc3oc(-c4ccccc4)cc(=O)c3c(O)c2O)[C@H](O)[C@@H](O)[C@@H]1O [Baicalin]	-0.073	0.053
CC1(C)[C@H](OC(=O)c2ccccc2)CC[C@]2(C)C3=C([C@@H](O)C[C@@H]12)[C@@]1(C)CC[C@@]2(C)CC[C@@](C)(COC(=O)c4ccccc4)C[C@H]2[C@]1(C)CC3 [3,29-Dibenzoyl Rarounitriol]	-0.00463	0.103
CC(C)(O)CC[C@@H](O)C(C)(O)[C@H]1CC[C@@]2(O)C3=CC(=O)[C@@H]4C[C@@H](O)[C@@H](O)C[C@]4(C)[C@H]3CC[C@]12C (stereo partly drawn) [Β-Hydroxyecdysone]	-0.034	0.056
OC[C@H]1O[C@@H](Oc2cc(O)cc(/C=C/c3ccc(O[C@@H]4O[C@H](CO)[C@@H](O)[C@H](O)[C@H]4O)cc3O)c2)[C@H](O)[C@@H](O)[C@@H]1O [Mulberroside A]	0.049	0.234
O=C(/C=C/c1ccc(O)cc1)C1=C(O)C(O)([C@@H]2O[C@H](CO)[C@@H](O)[C@H](O)[C@H]2O)C(O)=C([C@@H]2O[C@H](CO)[C@@H](O)[C@H](O)[C@H]2O)C1=O (stereo partly specified) [Hydroxysafflor yellow A]	0.0258	0.0597
COc1ccc2c(OC)c3ccoc3nc2c1OC [Skimmianine]	-0.0606	0.00427
COc1c(O)cc2oc(-c3ccccc3)cc(=O)c2c1O [Oroxylin-A]	-0.22	0.0535
O=C1c2c(O)cc(O)cc2OC(c2ccc(O)c(O)c2)C1O (stereo unspecified) [Taxifolin]	-0.132	-0.0702
COc1ccc2[nH]cc(CCNC(C)=O)c2c1 [Melatonin]	0.0863	0.227
C/C(=C\C(=O)CC(C)C(=O)O)[C@H]1CC(=O)[C@@]2(C)C3=C(C(=O)C[C@]12C)[C@@]1(C)CC[C@H](O)C(C)(C)[C@@H]1C[C@@H]3O (stereo partly specified) [Ganoderenic Acid B]	0.000561	0.021
O=C(/C=C/c1ccc(O)c(O)c1)OC[C@H]1O[C@@H](OCCc2ccc(O)c(O)c2)[C@H](O)[C@@H](O)[C@@H]1O [Calceolarioside B]	-0.0242	0.193
O=c1c(-c2ccc(O)cc2)coc2cc(O[C@@H]3O[C@H](CO)[C@@H](O)[C@H](O)[C@H]3O)ccc12 [Daidzin]	-0.234	0.03
CC(=O)S[C@@H]1CC2=CC(=O)CC[C@]2(C)[C@H]2CC[C@@]3(C)[C@@H](CC[C@@]34CCC(=O)O4)[C@H]12 [Spironolactone]	0.15	-0.0059
O=C1O[C@H]2[C@@H]3OC(=O)c4cc(O)c(O)c(O)c4-c4c(cc(O)c(O)c4O)C(=O)OC[C@H]2O[C@@H](OC(=O)c2cc(O)c(O)c(O)c2)[C@@H]3OC(=O)c2cc(O)c(O)c3c2[C@@H]2C1=CC(=O)[C@](O)(O3)C2(O)O [Geraniin]	-0.0851	0.0593
C=C1CCC[C@]2(C)C=C3OC(=O)C(C)=C3C[C@@H]12 [Atractylenolide I]	0.0524	0.0435
COc1ccc2cc3[n+](cc2c1OC)CCc1cc2c(cc1-3)OCO2 [Berberine hydrochloride]	-0.127	-0.283
CC(C)(C)NCC(O)c1ccc(O)c(CO)c1 (stereo unspecified) [Salbutamol Sulfate]	-0.0861	-0.085
C=C(C)[C@@H]1CC[C@]2(C(=O)O)CC[C@]3(C)[C@H](CC[C@@H]4[C@@]5(C)CC[C@H](O)C(C)(C)[C@@H]5CC[C@]43C)[C@@H]12 [Betulinic acid]	0.0052	0.0512
c1cc2c(c3c1CC1c4cc5c(cc4CCN1C3)OCO5)OCO2 (stereo unspecified) [Tetrahydrocoptisine]	-0.0636	-0.0746
COC(=O)[C@H]1O[C@@H](Oc2cc3oc(-c4ccc(O)cc4)cc(=O)c3c(O)c2O)[C@H](O)[C@@H](O)[C@@H]1O [Scutellarin Methyl Ester]	-0.156	-0.014
C[C@@H]1O[C@@H](O[C@H]2[C@H](O[C@H]3CC[C@@]4(C)[C@@H](CC[C@]5(C)[C@@H]4CC=C4[C@@H]6CC(C)(C)CC[C@]6(C(=O)O)CC[C@]45C)[C@]3(C)CO)OC[C@H](O)[C@@H]2O)[C@H](O)[C@H](O)[C@H]1O [α-Hederin]	-0.0243	-0.192
CC(=O)C1=C(O)C=C2Oc3c(C(C)=O)c(O)c(C)c(O)c3C2(C)C1=O (stereo in doubt) [Usnic Acid]	0.00929	0.00791
COc1cccc(OC)c1C(=O)OCc1cc(O)ccc1O[C@@H]1O[C@H](CO)[C@@H](O)[C@H](O)[C@H]1O [Curculigoside]	0.0105	0.0401
COc1ccc(-c2oc3c(CC=C(C)C)c(O[C@@H]4O[C@H](CO)[C@@H](O)[C@H](O)[C@H]4O)cc(O)c3c(=O)c2O[C@@H]2O[C@@H](C)[C@H](O)[C@@H](O)[C@H]2O[C@@H]2OC[C@@H](O)[C@H](O)[C@H]2O)cc1 [Epimedin B]	-0.0634	-0.0516
Cn1cnc2c1c(=O)[nH]c(=O)n2C [Theobromine]	-0.0855	0.141
